Pin1 inhibitor – blocks the human prolyl isomerase Pin1 | 390,000 tested, 0.009% active | Pin1 FP peptide displacement, HiFluor488, 10 min | Q13526 | Potency, µM (top dose mostly 115 µM), for inactives: top-dose activity, negative = inhibition, most hits filed as inhibitors; active = well fitted inhibition curve with a large enough effect in the polarisation, with a control signal flat, not every such curve was filed as active; inconclusive = small, poorly fitted or top-dose-only effect, or effect the other way, or a change in a side signal; inactive = no such curve, though single readings can be large or run the other way; the % refers to the polarisation; also: % is scaled to controls: 0 for no effect and ±100 for the full control effect
Target sequence (Q13526 whole entry, looked up): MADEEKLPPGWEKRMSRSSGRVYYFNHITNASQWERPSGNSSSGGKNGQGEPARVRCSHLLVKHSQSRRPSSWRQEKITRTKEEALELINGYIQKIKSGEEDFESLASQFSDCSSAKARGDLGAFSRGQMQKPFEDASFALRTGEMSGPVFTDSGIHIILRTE
PGK inhibitor – blocks T. brucei phosphoglycerate kinase; 380,000 tested, 0.043% active; PGK/GAPDH coupled, Kinase-Glo luminescence, 60 min; Potency, µM (doses to about 57.5 µM), without a hit: top-dose activity change, negative = inhibition, usual class: inhibitors; AID 602233; P07378; also: % is scaled to controls: 0 for no effect and ±100 for the full control effect; nearly all actives have a fitted effect of over 60% in size
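Recombinant glycosomal PGK reaction used 1,3-bisphosphoglycerate generated in-well by GAPDH (100nM final) in 100mM TEA pH 7.6, 5mM MgCl2, 0.01% Tween-20. After 60 minutes at room temperature, ATP was read by Kinase-Glo Plus luminescence end-point.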
Tb PFK inh-1 – blocks T. brucei phosphofructokinase; T. brucei PFK, ADP-Glo luminescence; Potency, µM (highest dose often 57.5 µM), for inactives: at the top dose activity, negative = inhibition, hits mostly inhibitors; 330,000 tested, 0.17% active;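 also: 0% = uninhibited 1x PFK enzyme wells and -100% = no-enzyme wells; nearly all actives have a fitted effect of over 60% in size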
Target sequence (O15648 whole entry, looked up): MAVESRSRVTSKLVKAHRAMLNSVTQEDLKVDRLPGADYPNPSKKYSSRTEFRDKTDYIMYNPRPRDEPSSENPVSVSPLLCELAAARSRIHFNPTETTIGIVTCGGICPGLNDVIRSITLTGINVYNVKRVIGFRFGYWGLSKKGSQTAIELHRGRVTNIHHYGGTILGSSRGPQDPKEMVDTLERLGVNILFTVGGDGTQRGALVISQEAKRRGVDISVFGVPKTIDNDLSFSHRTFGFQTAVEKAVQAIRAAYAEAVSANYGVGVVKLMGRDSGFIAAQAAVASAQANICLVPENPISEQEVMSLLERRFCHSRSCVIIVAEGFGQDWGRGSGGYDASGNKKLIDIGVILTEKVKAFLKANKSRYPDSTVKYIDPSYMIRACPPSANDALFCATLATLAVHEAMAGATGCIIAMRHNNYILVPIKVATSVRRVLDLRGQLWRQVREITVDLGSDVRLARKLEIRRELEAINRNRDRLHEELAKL
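1.25 nM PFK with 0.5 mM F6P and 0.1 mM ATP in 0.1 M TEA pH 8.0, 5 mM MgCl2, incubated 45 min at room temperature; ADP measured by ADP-Glo luminescence; compounds titrated up to 57 uM.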
GLP-1R inv ag – inverse agonists of human GLP-1 receptor; P43220; HEK293 GLP-1R CRE-luciferase, luminescence, 24 h; GLP-1R form is constitutively active; Potency, µM (doses to about 38.3 µM), without a hit: top-dose activity change, negative = inhibition, hits mostly inhibitors; 410,000 tested, 1.6% active; AID 624417; also: % is scaled to controls: 0 for no effect and ±100 for the full control effect; nearly all actives have a fitted effect of over 55% in size
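Assay principle: reduced luminescence from a cAMP-responsive reporter in HEK293 cells co-expressing a constitutively active GLP-1R. Conditions: 24 hr compound incubation, 37 deg C, 5% CO2.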
GLP-1R agonist – agonists of human GLP-1 receptor; HEK293 GLP-1R CRE-luciferase, luminescence, 4-6 h; cells express a hypersensitive GLP-1R form; Potency, µM (series often up to 45.6 µM), inactives show at the highest dose activation, hits mostly activators; 380,000 tested, 0.007% active; AID 624172; also: % of control where 0% means no effect
HEK293 tox – cytotoxicity counter-screen for GLP-1 receptor inverse agonists; HEK293 cAMP-luciferase reporter cells, luminescence, 24 h; Potency, µM (titrated, usually from 38.3 µM), for the others: at the highest dose activity change, negative = inhibition, usual class: inhibitors; 410,000 tested, 0.13% active; AID 624418;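 also: loss of luciferase light is scored as toxicity; % is scaled to controls: 0 for no effect and ±100 for the full control effect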
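Step one: seed cells (200 cells/uL, DMEM with 10% Nu serum, 1% pen-strep). Step two: 12-hour incubation at 37 deg C. Step three: pin 23 nL compound, incubate 24 hr. Step four: add luciferase reagent, read luminescence 12 min later.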
TbPFK ATP – orthogonal confirmation of T. brucei phosphofructokinase inhibitors; shares compounds with Tb PFK inh-1; Tb PFK enzyme, ATP depletion, Kinase-Glo Plus luminescence; Potency, µM (highest dose often 57.5 µM), for the others: top-dose inhibition; 1,100 tested, 47% active; AID 504636; calls by dose curve; also: nearly all actives have a fitted effect of over 60% in size
Tb PFK inh-2 – T. brucei PFK enzyme inhibition, hit validation; shares compounds with Tb PFK inh-1; purified T. brucei PFK, ADP-Glo luminescence, 45 min; Potency, µM (top dose mostly 57.5 µM), without a hit: at the highest dose activity change, negative = inhibition, most hits filed as inhibitors; 1,100 tested, 41% active; AID 504637;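 also: plate controls were full PFK enzyme control for no effect and no enzyme control for full effect; nearly all actives have a fitted effect of over 60% in size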
The depositor's hits bear a star; i = inactive; u = inconclusive; x = not tested or not shown; [ ] = another dose, or the depositor's remark. Hits are enriched below; roughly 1.8% of the tested compounds scored in any of these assays. Unless noted, calls follow the shape of the dose curve; as a rule, active = well fitted curve in the direction sought with a large enough effect; inconclusive = small, poorly fitted or top-dose-only effect, or another doubt; inactive = no such curve, though single readings can be large; an effect the other way counts as inactive or inconclusive. Potency is read from the fitted curve at half-maximal effect.

SMILES	Pin1 inhibitor	PGK inhibitor	Tb PFK inh-1	GLP-1R inv ag	GLP-1R agonist	HEK293 tox	TbPFK ATP	Tb PFK inh-2
C=C(C)C(=O)Nc1cccc(C2=NOC3(C2)C[C@H](C(N)=O)N(C(=O)COc2ccc(Cl)cc2)C3)c1 (stereo partly drawn)	u	u	u	-1%	-1%	2%	0.54µM*	0.67µM*
O=C(CN1CCN(S(=O)(=O)c2cc(Br)ccc2Br)CC1)NCc1ccccc1Cl	15%	-4%	x	u	2%	19%	x	x
CCN1CC(CNC(=O)c2ccc3nc(Cc4cccc(Cl)c4)oc3c2)CC1=O (stereo not drawn)	3%	7%	u	-2%	-4%	-13%	u	15µM*
CCCOC(=O)c1c(C)oc2c1cc(NS(=O)(=O)c1ccc(OCC)cc1)c1ccccc12	5%	i	x	u	x	-32%	x	x
[Cl-].[Cl-].[Hg+2]	x	x	x	x	-8%	x	x	x
O=[N+]([O-])c1cccc(CN2CCN(Cc3ccc(Cl)cc3)CC2)c1	-3%	-6%	-2%	u	0%	0%	x	x
O=c1c2ccccc2nc(CNc2ccccc2)n1-c1ccccc1	u	-7%	-5%	25%	8%	1%	x	x
CNC(C)[C@@H](O)c1ccc(O)cc1 (stereo partly drawn)	x	x	x	x	8%	x	x	x
Nc1nonc1C(=O)N/N=C/c1ccc(-c2ccc(Cl)c(C(=O)O)c2)o1	0%	-18%	u	9%[7.66 µM]	-2%	-3%[7.66 µM]	-19%	u
CCc1ccccc1N1C(=O)N(Cc2ccccc2C)c2ccccc2S1(=O)=O	4%	0%	x	u	-2%	-6%	x	x
Cc1ccsc1/C=C1\C(=O)NC(=S)N(C)C1=O	1%	-14%	-8%	37%	-4%	-11%	x	x
Cc1nn(Cc2ccccc2)c(C)c1C(=O)OCC(=O)NCc1ccco1	3%	2%	2%	1%	0%	-11%	x	x
COc1ccc(OC)c(/C=N/NC(=O)CCc2ccc(O)c(O)c2)c1	1%	-7%	1.7µM*	21%	18%	1%	u	-29%
C=C(C)C(=O)Nc1cccc(C2=NOC3(C2)C[C@@H](C(N)=O)N(C(=O)C(=C)C)C3)c1 (stereo partly drawn)	u	u	u	13%	-4%	12%	2.7µM*	1.7µM*
CN(c1ccccc1)c1ccc(/C=C/[N+](=O)[O-])cc1	50%	-2%	u	u	-4%	65%	17µM*	24µM*
S=C(NCCN1CCOCC1)N1CCN(c2cccc(Cl)c2)CC1	-12%	-4%	u	u	18%	-1%	u	27µM*
Cc1ccc(Cn2cccc(C(=O)Nc3cc(C)on3)c2=O)cc1	-2%	-2%	x	12%	x	-13%	x	x
CCOP(=O)(OCC)/C(C#N)=C/c1cc(OC)ccc1OC	-4%	i	-19%	1%	-1%	44%	x	x
O=c1c2ccccc2sn1-c1ccc(Cl)cc1	x	-16%	x	u	-3%	-7%	x	x
COc1ccc(N2CCN(CCCNC(=O)c3cnn(-c4ccc(F)cc4)c3-n3cccc3)CC2)cc1	0%	5%	x	u	-10%	6%	x	x
Cc1ccc(N2C(=O)NC(=O)/C(=C\c3ccoc3)C2=O)cc1	u	-15%	1%	12%	-1%	7%	x	x
Cc1ccc(NS(=O)(=O)c2cc(NC(=O)c3ccc4c(c3)NC(=O)CS4)ccc2C)c(C)c1	11%	i	21µM*	u	5%	-24%	15µM*	24µM*
COC(=O)/C(C#N)=C(/Nc1ccc(F)c(Cl)c1)C(F)(F)F	-5%	-4%	27µM*	8%	-1%	-6%	12µM*	27µM*
CCCN(CCC)C(=O)Cc1c(-c2ccc(Cl)cc2)nc2ccc(Cl)cn12	x	x	x	x	4%	x	x	x
Cc1c(CN2CCC(CO)(Cc3cccc(C(F)(F)F)c3)CC2)c2ccccc2n1C	-2%	-8%	-4%	4%	-26%	u	x	x
SMILES	Pin1 inhibitor	PGK inhibitor	Tb PFK inh-1	GLP-1R inv ag	GLP-1R agonist	HEK293 tox	TbPFK ATP	Tb PFK inh-2
O=C(CN1CCOCC1)Nc1ccc(Br)cc1C(=O)c1ccccc1	-12%	-7%	-2%	10%	12%	5%	x	x
C=CCN1C(=O)c2ccccc2Sc2ccc(C(=O)N3CCC4(CC3)OCCO4)cc21	-4%	-1%	-1%	-21%	11%	-17%	x	x
CCOP(=O)(Nc1ccc2oc(=O)c3ccccc3c2c1)OCC	-3%	-2%	u	59%	13%	1%	8%	21%
CCOC(=O)C1CCCN(C(=O)c2ccc3oc(Cc4ccccc4)nc3c2)C1 (stereo not drawn)	-1%	i	-5%	u	-4%	8%	x	x
CCN(Cc1nc2cc(Cl)ccc2c(=O)[nH]1)C(=O)c1cccc(OCc2c(C)noc2C)c1	9%	-5%	-3%	-9%	16%	u	x	x
Cc1ccc(OCC(=O)N2CCN(C)CC2)c(Br)c1	5%	-4%	-3%	-4%	17%	1%	x	x
COc1ccccc1CC(=O)Nc1ccc2c(c1)C(=O)NC2=O	29%	i	u	-1%	-5%	-3%	u	u
Cc1ccc(S(=O)(=O)CCC(=O)c2cccc([N+](=O)[O-])c2)cc1	-3%	-2%	13µM*	u	-3%	u	21µM*	u

Screening data: PubChem BioAssay, National Center for Advancing Translational Sciences (NCATS)
